Data on seven molecules can be found in PubChem BioAssay (NCI).

Assay [1] can be described thus: NCI Yeast Anticancer Drug Screen. Data for the rad50 strain (AID 155).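 Further: 0% = growth of vehicle-only cultures of the same strain.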 As to conditions: S. cerevisiae rad50 strain growth inhibition, stronger effect = higher value. Summed up:
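Readout: growth inhibition relative to vehicle-treated cultures. Compound exposure was carried out in a genetically defined yeast strain deficient in DNA damage repair.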

Assay [2] can be described thus: NCI Yeast Anticancer Drug Screen. Data for the mec2-1 strain (AID 157). To be noted: S. cerevisiae mec2-1 strain, stronger effect = higher value. The procedure, abridged: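 Readout is yeast growth inhibition, normalised to vehicle-treated controls, in the mec2-1 strain exposed to compound.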
The nature of assay [3]: NCI Yeast Anticancer Drug Screen. Data for the sgs1 mgt1 strain (AID 161).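 Further: 0% = growth of cultures given vehicle only.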 To be noted: S. cerevisiae sgs1 mgt1 strain, stronger effect = higher value. The procedure, abridged:
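Compounds are added to genetically altered yeast, and growth is compared with cultures given vehicle alone to give percent inhibition.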

Assay [4] in a line: NCI Yeast Anticancer Drug Screen. Data for the cln2 rad14 strain (AID 165).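 Further: 0% = growth equal to vehicle treated cultures.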 As to conditions: S. cerevisiae cln2 rad14 strain, stronger effect = higher value. The procedure, abridged: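 Relative to vehicle controls, growth inhibition of compound-treated cln2 rad14 yeast was recorded.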
Assay [5] in a line: NCI Yeast Anticancer Drug Screen. Data for the bub3 strain (AID 167). As to conditions: S. cerevisiae bub3 mutant strain, stronger effect = higher value. Summed up:
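Readout: yeast growth inhibition, expressed relative to vehicle-only wells. The test organism is a mutant strain from a panel with lesions in DNA repair or checkpoint genes.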

Assay [6] is described as follows: NCI Yeast Anticancer Drug Screen. Data for the mlh1 rad18 strain (AID 175). To be noted: S. cerevisiae mlh1 rad18 strain growth inhibition, stronger effect = higher value. Summed up:
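Test agents were incubated with a yeast strain of defined genotype (DNA damage repair defect). Inhibition of growth was derived by comparison with vehicle-exposed cultures.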

The mark [7] stands for this setting: at 5.0 µM (retest, dose inferred, filed as 0.5).
[8] abbreviates: at 50.0 µM (retest, dose inferred, filed as 5.0).

Molecules are shown by their SMILES. This is part of a sample that, as a whole, favours compounds with a hit. Of some 79,000 tested, about 15% had one in any assay. A number with no mark means an inactive call. Activity calls are given as the source filed them. No stated cut-off is given here; in the data, active means growth inhibition above about 70%; inactive means the rest.

For the molecule `Cc1nc(Nc2ccccc2)sc1C(=O)NNc1ccc([N+](=O)[O-])cc1[N+](=O)[O-]`, the growth inhibition in assay [1] (setting [7]) was 19%; in assay [1] (setting [8]), 19%; in assay [1] (at 50.0 µM), 12.6%; in assay [2] (setting [7]), 7%; in assay [2] (setting [8]), 7%; in assay [2] (at 50.0 µM), 40.2%. The growth inhibition in assay [3] (setting [7]) was -6%; in assay [3] (setting [8]) it was -6%; in assay [3] (at 50.0 µM) it was 60.8%; in assay [4] (setting [7]), 14%; in assay [4] (setting [8]), 14%; in assay [4] (at 50.0 µM), 28.4%. For the same molecule, the growth inhibition was 15% in assay [5] (setting [7]); 15% in assay [5] (setting [8]); 43% in assay [5] (at 50.0 µM); 20% in assay [6] (setting [7]); 20% in assay [6] (setting [8]); 66.2% in assay [6] (at 50.0 µM).

Consider `O=C(Nc1ccc(Cl)cc1)OCCOCCOC(=O)Nc1ccc(Cl)cc1`, for which the growth inhibition in assay [1] (setting [7]) was 9%; in assay [1] (setting [8]) it was 97% (active); in assay [1] (at 50.0 µM), 95.8% (active); in assay [2] (setting [7]), 0%; in assay [2] (setting [8]), 97% (active); in assay [2] (at 50.0 µM), 97% (active). Besides, the growth inhibition is 25% in assay [3] (setting [7]); 93% (active) in assay [3] (setting [8]); 97.9% (active) in assay [3] (at 50.0 µM); 6% in assay [4] (setting [7]); 97% (active) in assay [4] (setting [8]); 98.2% (active) in assay [4] (at 50.0 µM). Also, the growth inhibition was -7% in assay [5] (setting [7]); 97% (active) in assay [5] (setting [8]); 98.7% (active) in assay [5] (at 50.0 µM); 4% in assay [6] (setting [7]); 96% (active) in assay [6] (setting [8]); 98% (active) in assay [6] (at 50.0 µM).

For the molecule `ClC1c2ccccc2Cc2cccnc21` (stereo unspecified), the growth inhibition in assay [1] (setting [7]) was 21%; in assay [1] (setting [8]) it was 85% (active); in assay [1] (at 50.0 µM), 75.3% (active); in assay [2] (setting [7]), 11%; in assay [2] (setting [8]), 24%; in assay [2] (at 50.0 µM), 11.8%. The growth inhibition in assay [3] (setting [7]) was 10%; in assay [3] (setting [8]) it was 59%; in assay [3] (at 50.0 µM) it was 12.2%; in assay [4] (setting [7]), 4%; in assay [4] (setting [8]) it was 22%; in assay [4] (at 50.0 µM), -5.1%. Moreover, the growth inhibition was 7% in assay [5] (setting [7]); 48% in assay [5] (setting [8]); -6.6% in assay [5] (at 50.0 µM); 8% in assay [6] (setting [7]); 76% (active) in assay [6] (setting [8]); 23.5% in assay [6] (at 50.0 µM).

As to `C#CCCCCCOC(=O)c1cc([N+](=O)[O-])cc([N+](=O)[O-])c1`, the growth inhibition in assay [1] (setting [7]) is 97% (active); in assay [1] (setting [8]), 99% (active); in assay [1] (at 50.0 µM) it was 98.5% (active); in assay [2] (setting [7]), 99% (active); in assay [2] (setting [8]), 99% (active); in assay [2] (at 50.0 µM), 99% (active). Further, the growth inhibition in assay [3] (setting [7]) was 99% (active); in assay [3] (setting [8]), 99% (active); in assay [3] (at 50.0 µM), 99% (active); in assay [4] (setting [7]) it was 95% (active); in assay [4] (setting [8]), 98% (active); in assay [4] (at 50.0 µM) it was 98.1% (active). The growth inhibition in assay [5] (setting [7]) was 98% (active); in assay [5] (setting [8]), 99% (active); in assay [5] (at 50.0 µM), 99.2% (active); in assay [6] (setting [7]), 99% (active); in assay [6] (setting [8]), 99% (active); in assay [6] (at 50.0 µM), 98% (active).

Take `CC(C)(C)N1OC2(c3ccccc3)OC3N(C(C)(C)C)OC4(c5ccccc5)OC1C2(c1ccccc1)C34c1ccccc1` (stereo unspecified): the growth inhibition is -4% in assay [1] (setting [7]); 99% (active) in assay [1] (setting [8]); 93.7% (active) in assay [1] (at 50.0 µM); -2% in assay [2] (setting [7]); 100% (active) in assay [2] (setting [8]); 97.9% (active) in assay [2] (at 50.0 µM). Besides, the growth inhibition in assay [3] (setting [7]) is -5%; in assay [3] (setting [8]), 99% (active); in assay [3] (at 50.0 µM), 72% (active); in assay [4] (setting [7]), 4%; in assay [4] (setting [8]), 99% (active); in assay [4] (at 50.0 µM), 98% (active). For the same molecule, the growth inhibition is 1% in assay [5] (setting [7]); 99% (active) in assay [5] (setting [8]); 99.2% (active) in assay [5] (at 50.0 µM); 0% in assay [6] (setting [7]); 99% (active) in assay [6] (setting [8]); 96% (active) in assay [6] (at 50.0 µM).

As for `[O-]/[N+]1=[N+](\[O-])c2ccccc2CCc2ccccc21`, the growth inhibition was -1% in assay [1] (setting [7]); -4% in assay [1] (setting [8]); 3.8% in assay [1] (at 50.0 µM); -1% in assay [2] (setting [7]); 1% in assay [2] (setting [8]); -4.65% in assay [2] (at 50.0 µM). Also, the growth inhibition in assay [3] (setting [7]) was 4%; in assay [3] (setting [8]), 1%; in assay [3] (at 50.0 µM), 40.1%; in assay [4] (setting [7]), -1%; in assay [4] (setting [8]), -4%; in assay [4] (at 50.0 µM) it was 1%. Moreover, the growth inhibition in assay [5] (setting [7]) was -1%; in assay [5] (setting [8]) it was 0%; in assay [5] (at 50.0 µM), 15.4%; in assay [6] (setting [7]) it was -3%; in assay [6] (setting [8]), 3%; in assay [6] (at 50.0 µM), 1.6%.

With `O=C1NC(=O)C(Cc2ccccc2)(Cc2ccccc2)S1`, the growth inhibition in assay [1] (setting [7]) was 5%; in assay [1] (setting [8]), 98% (active); in assay [1] (at 50.0 µM), 99.2% (active); in assay [2] (setting [7]) it was 10%; in assay [2] (setting [8]), 99% (active); in assay [2] (at 50.0 µM), 99.4% (active). Besides, the growth inhibition in assay [3] (setting [7]) was -16%; in assay [3] (setting [8]) it was 98% (active); in assay [3] (at 50.0 µM), 99.3% (active); in assay [4] (setting [7]), 21%; in assay [4] (setting [8]) it was 99% (active); in assay [4] (at 50.0 µM) it was 99.2% (active). The growth inhibition in assay [5] (setting [7]) was 17%; in assay [5] (setting [8]), 99% (active); in assay [5] (at 50.0 µM) it was 99.5% (active); in assay [6] (setting [7]), 6%; in assay [6] (setting [8]) it was 99% (active); in assay [6] (at 50.0 µM), 99.2% (active).
